# Only some compounds are listed: those with a hit (about 5.3% of all), similar ones and a draw of the others.
# Vaccinia Venus = vaccinia inhibition (Venus reporter); Vaccinia virus Venus reporter expression, fluorescence; Potency, µM (highest dose often 36.5 µM), for inactives: top-dose activity change, negative = inhibition, hits mostly inhibitors; actives 0.46% (n = 330,000); AID 720580; calls by dose curve; tested in A549 cells; note: nearly all actives have a fitted effect of over 30% in size
# Lassa entry inh = Lassa virus entry inhibition. AID 540256. Lassa virus pseudotype entry inhibition, cell reporter. Potency, µM (series often up to 37.9 µM), for inactives: at the highest dose activity change, negative = inhibition, hits mostly inhibitors. actives 1.2% (n = 300,000); calls by dose curve; tested in HEK293 cells; note: nearly all actives have a fitted effect of over 50% in size
# VACV mCherry inh = inhibitors of vaccinia virus infection (mCherry reporter signal). Vaccinia virus mCherry reporter infection, fluorescence. Potency, µM (series often up to 36.5 µM), without a hit: at the highest dose activity change, negative = inhibition, actives largely listed as inhibitors. actives 0.63% (n = 310,000). AID 720579; calls by dose curve; tested in A549 cells; note: nearly all actives have a fitted effect of over 35% in size
# HCV inh = blocks hepatitis C virus; Huh7.5.1 HCVcc-Cre infection, luciferase reporter, 44 h; Potency, µM (titrated, usually from 41.8 µM), for the others: at the highest dose activity change, negative = inhibition, usual class: inhibitors; actives 3.4% (n = 340,000); active = well fitted inhibition curve with a large enough effect; inconclusive = small, poorly fitted or top-dose-only effect, or another doubt; inactive = no such curve, though single readings can be large or run the other way
#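 Luciferase read-out (15 sec integration) after a 15 min room-temperature substrate step quantifies HCVcc-Cre infection. Cells, 1,000 per well, had compound added 4 h post-plating, then virus at ~0.5 moi, and were cultured 44 h.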
# Marburg entry inh = Marburg virus entry inhibition; Marburg virus pseudotyped entry inhibition, cell reporter; Potency, µM (titrated, usually from 37.8 µM), for the others: at the highest dose activity change, negative = inhibition, hits mostly inhibitors; actives 1.8% (n = 300,000); calls by dose curve; tested in HEK293 cells
# FMDV inh = antivirals against foot and mouth disease virus | FMDV antiviral cell-based qHTS | Potency, µM (doses to about 57.9 µM), for inactives: at the top dose activity change, negative = inhibition, most hits filed as inhibitors | actives 1.2% (n = 410,000); calls by dose curve; tested in HEK293T cells; note: read-out not given here; nearly all actives have a fitted effect of over 45% in size
# Numbers without * were called inactive; i = inactive; ? = inconclusive; . = no result given; + = active, no number; [ ] = another dose, or the depositor's remark. % is set by controls: 0 for no effect and ±100 for the full control effect; potency is the fitted concentration of half-maximal effect.
SMILES,Vaccinia Venus,Lassa entry inh,VACV mCherry inh,HCV inh,Marburg entry inh,FMDV inh
COc1cc(CNCCO)cc(Br)c1OCc1cccs1,-15%,-15%,.,-10%,?,-28%
CN1/C(=C\C=N\NC(=O)c2cccnc2)C(C)(C)c2ccccc21,.,.,.,3%,.,-10%
CC(C)=CCC/C(C)=C/CNC(=O)C[C@H]1C[C@H](C(=O)N(C(C)C)C(C)C)[C@@]2(C)c3[nH]c4ccc(Cl)cc4c3CCN2C1=O,?,.,?,0%,.,?
Cc1cc(NC(=O)Nc2ccccc2F)ccc1Br,?,?,-8%,13µM*,?,-8%
O=C(COc1ccc(Cl)cc1)N(c1ccccc1Cl)C1CN2CCC1CC2 (configuration not stated),-28%,?,-19%,10µM*,?,?
CCCOc1ccccc1-n1sc2c(c1=S)-c1cc(OC)cc3c1N(C(=O)C3=O)C2(C)C,-2%,?,i,13µM*,?,?
O=C(CSc1nnc(-c2ccccc2F)o1)N1CCc2ccccc21,-3%,12%[46.1 µM],-1%,.,6%[46.1 µM],9%
CC(=O)Nc1ccc(NC(=O)C(C)OC(=O)c2ccccc2NS(=O)(=O)c2cccs2)cc1 (configuration not stated),-9%,?,-5%,-17%,-1%[46.1 µM],-26%
Cc1ccc(C)c(Cn2c3ccccc3c3cnn(CC(=O)NC(C)CCc4ccccc4)c(=O)c32)c1 (configuration not stated),-13%[7.34 µM],1%[46.1 µM],-11%[7.34 µM],.,10%[46.1 µM],-13%
CC(NC(=S)Nc1ccc(OC(F)F)c(Cl)c1)C(C)(C)C (configuration not stated),?,?,-24%,11µM*,?,-3%
Cc1ccc(S(=O)(=O)Nc2ncccn2)cc1,.,.,.,12%,.,-4%
COc1ccc(-c2cc(-c3cccs3)nc3sc(C#N)c(N)c23)cc1,0%,1%,-4%,?,?,-23%
Cc1ccc(CN2CCN(C(=O)C3CCCO3)CC2)cc1 (configuration not stated),2%,-3%,i,1%,6%,13%
Cc1cccn2c(=O)c3cc(C(=O)NCc4ccccc4)c(=N)n(CCCN4CCOCC4)c3nc12,.,.,.,?,.,-9%
O=C1Nc2ccccc2C12OCC(COc1ccc(Cl)cc1)O2 (configuration not stated),?,-6%,-6%,13µM*,-7%[46.1 µM],?
CCOC(=O)C1=CN(Cc2cccc(F)c2)S(=O)(=O)N(CC)C1c1ccccc1 (configuration not stated),-16%,.,?,0.56µM*,.,-1%
Cc1cc(F)ccc1O[C@H]1C=C[C@@H](c2ccc3c(c2)OCO3)O[C@@H]1CO,.,.,.,.,14%[14.2 µM],.
Cc1ccc([C@H]2C[C@H](O)[C@@H](n3cc(-c4ccc(F)cc4)nn3)CN2Cc2cccs2)cc1,?,?,?,.,.,-14%
O=C(NCc1ccccc1)c1ccc(-c2ccccc2C(F)(F)F)o1,-4%,2.3µM*,i,3%[8.37 µM],?,52%
COC(=O)c1ccccc1NC(=O)CN1CCCCC1,+,?,+,-23%,?,-18%
Oc1ccc(/C=N/Nc2nccnc2Cl)c(O)c1,?,?,2.5µM*,?,?,9%
CCOC(=O)C1=C(Cc2ccc(F)cc2)C(=O)c2ccccc2C1=O,.,?,.,7.9µM*,?,?
COc1ccc(/C=C/C(=O)N2CCc3c(cnc(C)c3CNS(=O)(=O)c3cccs3)C2)cc1,-15%,.,-26%,.,.,-7%
COc1ccccc1C1CCCN1Cc1nc(-c2ccc(C)s2)oc1C (configuration not stated),36%,3.5µM*,?,?,?,-20%
COC1(OC)C(/C=C/c2ccc(C)cc2)C(C#N)(C#N)C1(OC)OC (configuration not stated),28µM*,?,14µM*,?,?,22µM*
CCC(C)NC(=O)COC(=O)c1csc2c1CCCC2 (configuration not stated),-9%,.,-12%,16%,.,3.5µM*
CCOC(=O)c1sc(NC(=O)CN2C(=O)NC3(CC(C)CC(C)(C)C3)C2=O)c(C(=O)OCC)c1C (configuration not stated),-6%,-6%,-15%,5%,-30%,-17%
CN1CCC(C2(O)c3ccccc3CCc3ccccc32)CC1,-8%,-2%,-3%,7%,18µM*,6%
